Reference: ChEMBL document CHEMBL3988442, “University of Dundee, Small-Polar-MMV Screening Library” (2021)
In all, about 48,000 compounds went through this assay and about 13,000 (27%) showed an effect of 50% or more. The list shows a part of the results.

What follows are compounds tested on Wolbachia pipientis (assay: Anti-Wolbachia Cell-Based Screen). Conditions: 5 µM.
Format: functional
Set-up: scale not given: in the data most compounds retested in dose-response had high values

Row | SMILES | Percent Effect [%]
1 | CCN1CCC(CC(=O)NCC(O)c2cccc(OC)c2)CC1 (stereo not given) | 5.929
2 | CCOc1cc(NC(=O)NCCn2cnnc2CC)ccc1C | -0.5638
3 | CCOCCn1nc(C)cc1C(=O)N(C)Cc1cccc2ncccc12 | 6.003
4 | Cc1cc(C(=O)NCc2ccc(F)cc2)c2c(C3CCCN3)noc2n1 (stereo not given) | 101.4
5 | Cc1cnc(C(=O)NCC(c2ccc(C)o2)N2CCOCC2)cn1 (stereo not given) | -11.84
6 | Cc1cc(C)n(CC2CCCN2Cc2c(C)noc2C)n1 (stereo not given) | 3.056
7 | Cc1ccc(C(=O)N2CC[C@@H]3[C@H]2CCC(=O)N3CCN(C)C)cn1.O=C(O)C(F)(F)F.O=C(O)C(F)(F)F | 19.11
8 | O=C(Nc1cnn(CCN2CCOCC2)c1)c1cc(F)ccc1F | -10.74
9 | CN(C)CCNC(=O)c1cc2n(n1)CCN(C(=O)c1ccco1)C2 | -13.42
10 | CCc1noc(CC)c1CC(=O)N1CCC(C(=O)NC(C)C)CC1 | -12.02
11 | Cc1[nH]ncc1CCCNC(=O)Nc1ccc(F)cc1 | 17.19
12 | COC(=O)N1CCC(c2nnc(Cn3ccnc3)n2C)CC1 | 110.5
13 | Cc1cnn(CC2CN(Cc3nnc(-c4occc4C)o3)CCO2)c1 (stereo not given) | -2.933
14 | CC(C)(NCC(=O)NCC(F)(F)F)c1ccc2c(c1)OCCO2 | 5.568
15 | COc1ccccc1C(=O)Nc1c(F)c(C(=O)N2CCCC2)nn1C | 113.5
16 | CC(=O)NCCc1nc(C(C)C)nn1-c1ccncc1C | -7.062
17 | CCn1ccnc1CN1CCCN(C(=O)c2cccn2C)CC1 | 1.946
18 | O=C1CC(c2ccsc2)c2c(n(C3CCOCC3)[nH]c2=O)N1 (stereo not given) | 5.675

Row | SMILES | Percent Effect [%]
19 | CCO[C@H]1CN(C)C[C@@H]1NC(=O)c1c[nH]nc1C1CCCCC1 | -8.959
20 | CNS(=O)(=O)CCCn1nnc(-c2ccc(F)c(C)c2)n1 | -16.4
21 | CS(=O)(=O)Cc1nc(CN2CCc3ccccc3CC2)cs1 | 14.86
22 | CNc1cncc(C2CCCN2Cc2ccnc(C)n2)n1 (stereo not given) | 94.65
23 | Cc1cc(C)nc(NCc2cc3n(n2)CCCN(C(=O)C2CCC2)C3)n1 | 104.2
24 | CC(=O)CCCC(=O)N(Cc1ccsc1)CC(C)C | -0.6388
25 | Cc1nc(C)c(C(=O)NCCNc2cc(N3CCCC3)ncn2)s1 | 20.28
26 | Cn1ccnc1CN1CCC2(CC1)CCN(c1ccccc1)C2=O.O=C(O)C(F)(F)F | 113.1
27 | Cc1cccc(CN2CC[C@H]3O[C@H](C(=O)Nc4cnccn4)CC[C@H]32)n1.O=C(O)C(F)(F)F.O=C(O)C(F)(F)F | 108.3
28 | CCN(C)C(=O)c1ccc(N(C)Cc2cc(-c3cccnc3)no2)nc1 | 3.484
29 | COc1ccc(CNC(=O)N2CCC(Cc3cnn(C)c3)C2)cc1C (stereo not given) | -1.04
30 | Cn1ccc(N2CCCC(NC(=O)c3ccsc3)C2=O)n1 (stereo not given) | -23.95
31 | CCCn1ncnc1C(C)NC(=O)C1CCN(C(=O)C2CC2)CC1 (stereo not given) | -8.242
32 | CCS(=O)(=O)c1ccccc1C(=O)NCC1Cc2ccccc2O1 (stereo not given) | -9.446
33 | CCNC(=O)[C@@H]1C[C@@H](NC(=O)c2ccsc2)CN1CCCSC | 107.8
34 | O=C(O)C(F)(F)F.O=C(c1ncccn1)N1C[C@H]2CCC[C@@]2(COCc2cccnc2)C1 | 0.3809
35 | Fc1cc(CNc2nncs2)ccc1Cl | -25.14
